# Measured values as given in the supplement of paper PMC6555819.
# Legend:
# Test in all cases: PBM binding z-score (relative to random genomic background probes); higher = stronger binding; sequences stand for … in GC…GCGATTGACAGCGTAGAATGAAGG
# [1] = system: PPARg:RXRa DBDmut IVT, anti-RXR (DBD mutation: RXRa K156A/R161A, NR concentration 270 nM, RXRa partner concentration 90 nM)
# Method in brief: (§1)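 Regression normalization was applied to scanned fluorescence from custom Agilent 4×180K protein-binding microarrays. Before scanning, arrays were incubated 1 h with ligand-free nuclear receptor dimers, and binding was detected with antibodies against each partner (one per run). Binding z-scores use the random background probes as reference.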
# [2] = system: PPARg:RXRa IVT, anti-PPARg (NR concentration 270 nM, RXRa partner concentration 90 nM)
# Method in brief: as §1
# [3] = system: PPARg DBDmut:RXRa IVT, anti-PPARg (DBD mutation: PPARg1 K132A/R137A, NR concentration 270 nM, RXRa partner concentration 90 nM)
# Method in brief: as §1
# [4] = system: PPARg DBDmut IVT, anti-PPARg (DBD mutation: PPARg1 K132A/R137A, NR concentration 270 nM)
# Method in brief: as §1
# [5] = system: PPARg homodimer (NR concentration 180 nM)
# Method in brief: as §1
# [6] = system: PXR:RXRa (NR concentration 270 nM, RXRa partner concentration 90 nM)
# Method in brief: as §1
# [7] = system: PXR homodimer (NR concentration 270 nM)
# Method in brief: as §1
# [8] = system: RARa:RXR (NR concentration 270 nM, RXRa partner concentration 90 nM)
# Method in brief: as §1
# [9] = system: RARa homodimer (NR concentration 270 nM)
# Method in brief: as §1
# [10] = system: RARb:RXRa (NR concentration 270 nM, RXRa partner concentration 90 nM)
# Method in brief: as §1
# [11] = system: RARb homodimer (NR concentration 270 nM)
# Method in brief: as §1
# [12] = system: RARg:RXRa (NR concentration 270 nM, RXRa partner concentration 90 nM)
# Method in brief: as §1
# [13] = system: RARg homodimer (NR concentration 270 nM)
# Method in brief: as §1
# [14] = system: RXRa DBDmut IVT, anti-RXR (DBD mutation: RXRa K156A/R161A, NR concentration 90 nM)
# Method in brief: as §1
# [15] = system: RXRa homodimer (NR concentration 180 nM)
# Method in brief: as §1
# [16] = system: THRa:RXRa (NR concentration 90 nM, RXRa partner concentration 90 nM)
# Method in brief: as §1
# [17] = system: THRa homodimer (NR concentration 90 nM)
# Method in brief: as §1
# [18] = system: VDR homodimer (NR concentration 270 nM)
# Method in brief: as §1
Sequence,PBM binding z-score [1],PBM binding z-score [2],PBM binding z-score [3],PBM binding z-score [4],PBM binding z-score [5],PBM binding z-score [6],PBM binding z-score [7],PBM binding z-score [8],PBM binding z-score [9],PBM binding z-score [10],PBM binding z-score [11],PBM binding z-score [12],PBM binding z-score [13],PBM binding z-score [14],PBM binding z-score [15],PBM binding z-score [16],PBM binding z-score [17],PBM binding z-score [18]
ACTAGCAAGCCAAGGGTCACTCAAGATTAGTCCG,-0.0877,1.46,-0.235,-0.0767,1.68,3.01,0.0127,3.79,0.419,3.11,3.62,3.45,3.58,0.334,3.69,2.51,0.0458,1.08
ACAGACAGGTGAGTGAAGGCAACTCAGCTGGACG,0.534,0.283,0.108,-0.0836,-0.372,-0.299,-0.329,-0.0789,-0.354,0.403,-0.0202,0.0165,0.418,-0.43,0.192,0.383,-0.689,-0.742
CGTCCAAGGTCAATGCTAGGTCTGTGAAAGCATT,3.09,3.37,0.249,0.0297,2.17,3.74,0.712,3.88,0.767,5,3.89,5.81,6.03,3.79,4.4,3.78,2.25,2.69
TCACATAGGTAAAAGGTGAAAGTCGGTGTGGTAA,2.98,3.19,0.93,0.575,1.93,1.81,0.153,3.24,0.922,1.92,1.98,2.02,0.992,1.3,3.3,1.72,0.0653,-0.0676
AAAACAGGGTCACTAGGCCAGAGTAGGTACGAAT,5.29,6.57,2.03,1.25,2.68,3.58,0.329,4.8,1.21,4.18,3.35,5.4,4.84,2.95,5.7,3.48,1.18,2.76
CAATCTAGGTCACCGGAAGGTCAAAGTCCGCATG,8.34,8.62,2.22,1.39,7.89,5.96,2.44,7.4,3.19,5.41,5.77,8.45,7.81,1.98,7.46,4.59,3.62,4.12
CCTCGGAGGACAGATGGTCAGAGCTGTCCGCTTT,-0.386,-0.558,-1,-1.4,0.238,-0.384,-0.503,-0.309,-0.685,0.479,0.0769,0.0731,0.421,-0.0448,-0.625,-0.175,-0.332,-0.436
CAAACTAGGTCGAAGGTCAAAGTCGAGCCAACCA,6.36,7.65,2.75,1.51,3.56,4.98,1.03,6.95,1.29,4.16,3.79,5.7,4.29,1.85,6.86,3.5,0.693,1.71
CGTCCTAGGTCAATGCTAGGTCAGTGAAAGCATT,3.18,3.31,-0.391,-0.333,2.76,2.57,-0.195,4.13,-0.0967,4.06,4.16,6.16,5.14,1.83,2.57,3.94,1.73,0.909
AATACAGGGTCACTAGGCCAGATTAGGTACGAAT,3.7,5.68,1.98,3.15,2.45,3.32,0.427,4.17,0.909,4.09,3.44,5.37,4.96,3.03,5.9,3.57,1.46,2.83
CTCGAATGGTCGGTTGAGGTGAGTATACGGATAA,-0.784,0.126,0.733,0.405,-0.164,-0.105,-0.022,0.211,-0.0787,0.283,0.181,-0.0812,0.168,-0.376,-0.171,2.85,1.49,0.136
TAGCGTAGGTCAGATCGGGCCAGTATACGCTATA,-0.503,0.617,-0.164,-0.912,-0.143,1.48,-0.976,1.23,-1.14,3.07,1.87,2.85,3.72,-0.899,1.83,3.93,-1.02,-0.553
TCTTGGAGATCAACAGGAGGTTAAGAAAGATCGA,0.986,0.364,0.0727,0.526,-0.163,1.09,-0.208,1.41,-0.417,0.374,0.488,1.9,0.145,0.185,1.3,1.14,-0.452,-0.283
TAGCGTAGGTCATGGGCCAGTATACCACGCGAAC,0.846,2.41,-0.196,0.0667,0.862,2.19,-0.726,3.4,-0.444,3.9,2.74,4.61,4.67,-0.189,4.73,2.38,-0.142,0.0635
ACTCGGAGGACAAAGGTCTGAGCTACGCCAGTGA,-0.243,0.315,-0.994,-1.15,0.144,-0.428,-0.379,-0.531,-0.889,1.3,0.62,0.869,0.954,0.352,0.0538,0.538,-0.424,-0.296
CGTCCAAGGTCAAAGTTCAGTGAAGAGATGACGG,3.41,5.08,0.409,1.29,3.79,6.59,3.31,8.01,1.47,5.44,4.6,7.44,7.1,4.25,8.84,4.31,1.92,4.39

Sequence,PBM binding z-score [1],PBM binding z-score [2],PBM binding z-score [3],PBM binding z-score [4],PBM binding z-score [5],PBM binding z-score [6],PBM binding z-score [7],PBM binding z-score [8],PBM binding z-score [9],PBM binding z-score [10],PBM binding z-score [11],PBM binding z-score [12],PBM binding z-score [13],PBM binding z-score [14],PBM binding z-score [15],PBM binding z-score [16],PBM binding z-score [17],PBM binding z-score [18]
GCTATTAGTTGAAAGGGCTACCGAATGATTCTCG,0.511,-0.182,-0.304,0.104,0.707,-0.465,-0.174,-0.0219,0.6,0.408,0.228,-0.023,0.197,0.703,0.0628,-0.589,-0.623,-0.485
TCGAGTAGGTTAGGGGCATTCAGAATGGCGTCGA,1.95,1.44,-0.138,-0.987,1.13,0.245,0.264,0.141,-0.19,1.13,0.976,0.269,0.406,0.45,0.658,0.87,0.0711,0.98
CCGACTGGGGCAGAAAGGTTAACATACCATCCGG,1.78,2.39,-0.202,-1.36,1.53,1.19,-0.126,1.95,0.0538,1.98,2.42,1.95,1.84,-0.366,2,1.09,-0.284,-0.0953
AGAATGAGGTTATACGTAGACCAGGGAAGAAAGT,4.22,2.41,0.544,0.658,0.197,0.906,0.447,1.48,0.232,1.43,0.866,1.63,1.19,1.61,2.16,1.98,0.296,0.999
ACTACCAGGCCAAGGGTCACTCAAGATTAGTCCG,1.41,4.54,0.921,-0.0701,2.3,3.38,0.474,4.11,1.31,3.78,4.07,4.15,3.87,0.629,4.2,3.3,1.15,2.13
ATCTCTAGGTAACACGTTCAGTGAAAGAGAGGAC,3.45,3.05,1.75,1.04,0.135,0.0713,0.206,0.208,0.489,0.552,0.49,0.475,0.586,-0.0545,0.391,0.954,0.748,0.453
CGGACTGGGGCAAGGTTACCATAACGCACAGCCA,4.9,5.59,0.588,0.000804,0.759,0.516,-0.28,1.03,-0.565,1.67,1.45,1.34,1.4,-0.765,1.28,1.48,0.546,0.0512
CGAACTAGGTCATTCAGGACAGTGAATACATTGA,8.1,7.91,2.05,1.68,1.19,2.04,1.68,2.17,0.688,3.61,2.72,3.7,4.69,2.77,2.8,3.63,2.13,2.27
GCTAGTTGGTCAGTAAAAGGTCACACAGCGGTCG,1.19,2.6,-0.374,-0.109,8.6,5.42,1.17,6.43,4.55,4.32,4.98,5.92,5.1,0.686,5.48,3.67,1.78,2.18
CCTACTGGGCCAAGGTCCTTGATCAGTCAAAGCA,3.51,3.4,-1.28,-1.15,-0.287,-0.74,-0.766,-0.787,-1.65,0.256,0.00283,-0.396,-0.0984,-1.13,-0.463,-0.0193,-0.503,-0.774
TCTAGTTGGTCACGCAGGTCACACACGACGGGTA,2.32,3.48,0.238,1.23,1.91,2.72,0.544,3.15,1.14,3.05,3.63,3.59,3.7,1.03,3.08,2.92,1.81,1.76
CTACCAAGGTGAACAAGGTCGTTGAGTACTATTC,2.21,2.45,-0.822,-0.624,0.759,3.07,6.86,2.48,0.402,2.24,2.27,1.92,1.43,1.64,2.39,3.28,1.83,3.27
TCTAGCAGGCCAGAGGGTCCCTCAAGAGGTACGG,0.4,-0.351,-0.654,-1.83,-0.97,-0.673,-1.06,-0.482,-1.2,-0.136,-0.677,-0.337,-0.396,-0.214,-0.191,-0.666,-1.29,-0.908
GGTAGCAGGCCATTTGGGTCACTCAATGACGGGC,0.966,2.81,-0.125,-0.507,0.75,0.505,-0.0413,0.741,-0.36,1.75,2.01,1.27,1.83,-0.513,0.775,1.84,0.696,0.494
CATACAGGGTCAGCTAGGCCACAGTAGGGACGGC,1.06,2.82,0.893,0.0227,2.12,2.51,0.181,3.4,0.445,4.17,3.58,4.56,4.98,1.69,4.55,3.28,1.02,1.89
